Test results reported in the supplement of paper PMC10849652.
The full data set covers some 8,800 targets. This sample favours those with a hit. About 0.5% of all pairs of compound and target were hits.

Key:
Test in all cases: log2 fold change, soluble protein after heating vs DMSO (PISA); higher = thermal stabilisation; K562 lysate, 10 uM; active = over 0.2 and 3.5 SD of the protein, either way, in both replicates (recomputed)
[1] = compound: C1=CC=C(C=C1)[C@H](COC2=CC3=C(C=C2)NC(=O)N3)NC(=O)C4=CC=CN(C4=O)CC5=CC(=C(C=C5)F)F
Outline: (§1)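 Following dounce homogenisation of K562 pellets in PBS pH 7.4 with 1 mM MgCl2, crude extract at 1 mg/mL protein was incubated for 30 min with 10 μM compound. Aliquots were then heated for 3 min over 48°C-58°C and pooled, NP-40 was added to 0.5% at 4°C, and soluble protein was recovered as the supernatant at 21,000xg for 90 min. Channel-sum-equalised TMTpro 16plex LC-MS/MS quantified this protein. Each value, from duplicates, is a log-two fold change in thermal stability relative to solvent controls.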

[2] = compound: CC1=C(SC2=C1C(=N[C@H](C3=NN=C(N32)C)CC(=O)N)C4=CC=C(C=C4)Cl)C
Outline: as §1

[3] = compound: CC1=C2C(=CC=C1)N=C(N(C2=O)C3=CC=CC=C3C)CN4C=NC5=C(N=CN=C54)N
Outline: as §1

[4] = compound: Cc1sc2c(c1C)C(c1ccc(Cl)cc1)=N[C@@H](CC(=O)OC(C)(C)C)c1nnc(C)n1-2
Outline: as §1

[5] = compound: c1ccc([C@@H]2C[C@H]2NC2CCNCC2)cc1
Outline: as §1

Measured: log2 fold change

ORC3 isoform 2 (UniProt Q9UBD5)
inactive: [1] 0.005 | [2] -0.031 | [3] 0.014 | [4] 0.021 | [5] 0.047

PARG (UniProt Q86W56)
inactive: [1] -0.011 | [2] -0.006 | [3] -0.005 | [4] -0.004 | [5] 0.091

PANK2 (UniProt Q9BZ23)
inactive: [1] 0.024 | [2] 0.081 | [3] -0.021 | [4] 0.019 | [5] -0.077

NFATC2IP (UniProt Q8NCF5)
UniProt Q8NCF5, sequence (Q8NCF5 whole entry, looked up): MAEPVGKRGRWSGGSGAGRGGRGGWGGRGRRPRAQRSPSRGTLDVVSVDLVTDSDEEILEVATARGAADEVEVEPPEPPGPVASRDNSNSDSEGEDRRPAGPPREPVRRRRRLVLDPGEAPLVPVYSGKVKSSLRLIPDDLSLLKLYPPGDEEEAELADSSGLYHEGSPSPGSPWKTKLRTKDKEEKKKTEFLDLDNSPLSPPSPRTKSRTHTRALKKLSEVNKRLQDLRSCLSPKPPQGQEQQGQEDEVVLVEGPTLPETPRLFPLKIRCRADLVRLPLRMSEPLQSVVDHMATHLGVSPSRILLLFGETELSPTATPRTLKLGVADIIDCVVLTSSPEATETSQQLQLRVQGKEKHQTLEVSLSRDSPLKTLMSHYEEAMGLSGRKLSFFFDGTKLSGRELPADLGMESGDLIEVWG
inactive: [1] 0.012 | [2] -0.01 | [3] 0.009 | [4] 0.138 | [5] 0.049

NUP133 (UniProt Q8WUM0)
inactive: [1] 0.05 | [2] 0.046 | [3] 0.014 | [4] 0.025 | [5] -0.052

MTA1 (UniProt Q13330)
UniProt Q13330, sequence (Q13330 whole entry, looked up): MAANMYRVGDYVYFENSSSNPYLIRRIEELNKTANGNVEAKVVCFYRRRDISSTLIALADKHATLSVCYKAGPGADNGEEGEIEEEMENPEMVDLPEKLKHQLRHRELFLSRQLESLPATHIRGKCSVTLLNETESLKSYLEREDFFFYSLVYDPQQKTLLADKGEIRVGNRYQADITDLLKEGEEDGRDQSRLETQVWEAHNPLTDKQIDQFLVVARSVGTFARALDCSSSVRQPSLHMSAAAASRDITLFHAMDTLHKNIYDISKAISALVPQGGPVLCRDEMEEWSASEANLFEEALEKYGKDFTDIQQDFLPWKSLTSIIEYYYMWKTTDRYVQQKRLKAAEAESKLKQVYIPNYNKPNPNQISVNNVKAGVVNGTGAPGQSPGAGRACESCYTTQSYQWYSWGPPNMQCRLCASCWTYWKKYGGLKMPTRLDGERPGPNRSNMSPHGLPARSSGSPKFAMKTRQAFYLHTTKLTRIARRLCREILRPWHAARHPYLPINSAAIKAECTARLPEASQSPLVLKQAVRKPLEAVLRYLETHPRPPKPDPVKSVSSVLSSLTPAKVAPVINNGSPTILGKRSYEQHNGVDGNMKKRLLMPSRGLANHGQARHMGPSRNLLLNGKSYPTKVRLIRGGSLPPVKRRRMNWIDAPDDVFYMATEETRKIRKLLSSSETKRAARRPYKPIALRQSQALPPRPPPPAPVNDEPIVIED
inactive: [1] 0.005 | [2] -0.01 | [3] 0.01 | [4] 0.055 | [5] 0.012

NONO (UniProt Q15233)
inactive: [1] -0.047 | [2] 0.02 | [3] 0.015 | [4] 0.026 | [5] 0.074

NUP160 (UniProt Q12769)
inactive: [1] -0.021 | [2] -0.027 | [3] 0.012 | [4] -0.04 | [5] 0.01

NFKBIE (UniProt O00221)
inactive: [1] -0.014 | [2] -0.068 | [3] 0.033 | [4] 0.081 | [5] -0.087

NUDT4 isoform 2 (UniProt Q9NZJ9)
UniProt Q9NZJ9, sequence (Q9NZJ9 whole entry, looked up): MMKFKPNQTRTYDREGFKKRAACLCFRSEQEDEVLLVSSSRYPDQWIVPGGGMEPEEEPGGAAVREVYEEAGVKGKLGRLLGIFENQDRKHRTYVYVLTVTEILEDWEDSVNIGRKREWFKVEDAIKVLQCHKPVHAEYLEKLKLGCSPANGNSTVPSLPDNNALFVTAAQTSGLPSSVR
inactive: [1] 0.009 | [2] -0.011 | [3] 0.01 | [4] 0.067 | [5] -0.026

PAXBP1 (UniProt Q9Y5B6)
inactive: [1] -0.004 | [2] -0.026 | [3] 0.026 | [4] 0.057 | [5] 0.001

NEXN (UniProt Q0ZGT2)
UniProt Q0ZGT2, sequence (Q0ZGT2 whole entry, looked up): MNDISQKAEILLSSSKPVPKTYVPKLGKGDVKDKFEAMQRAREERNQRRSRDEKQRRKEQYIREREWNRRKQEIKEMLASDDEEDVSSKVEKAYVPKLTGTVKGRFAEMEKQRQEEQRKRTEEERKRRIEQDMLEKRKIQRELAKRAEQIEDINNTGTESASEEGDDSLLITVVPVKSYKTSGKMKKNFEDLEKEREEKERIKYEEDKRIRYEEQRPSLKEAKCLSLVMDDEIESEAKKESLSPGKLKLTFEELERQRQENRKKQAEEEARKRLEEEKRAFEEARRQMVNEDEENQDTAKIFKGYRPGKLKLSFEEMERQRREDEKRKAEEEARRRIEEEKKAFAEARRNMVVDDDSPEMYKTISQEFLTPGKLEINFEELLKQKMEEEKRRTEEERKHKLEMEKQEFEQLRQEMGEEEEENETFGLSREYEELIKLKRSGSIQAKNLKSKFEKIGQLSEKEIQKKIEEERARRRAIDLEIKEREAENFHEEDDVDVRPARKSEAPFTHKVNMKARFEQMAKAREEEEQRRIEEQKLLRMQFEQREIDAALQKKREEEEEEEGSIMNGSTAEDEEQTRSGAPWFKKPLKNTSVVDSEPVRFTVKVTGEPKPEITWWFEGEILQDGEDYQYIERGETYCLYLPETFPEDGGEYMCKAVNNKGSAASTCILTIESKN
inactive: [1] -0.31 | [2] 0.335 | [3] 0.271 | [4] -0.083 | [5] -0.22

MTHFD1L (UniProt B7ZM99)
inactive: [1] -0.039 | [2] 0.025 | [3] 0.06 | [4] 0.025 | [5] 0.049

NCOR1 (UniProt O75376)
inactive: [1] -0.009 | [2] 0.002 | [3] 0.035 | [4] 0.015 | [5] 0.001

NUB1 (UniProt Q9Y5A7)
inactive: [1] -0.011 | [2] 0.029 | [3] 0.025 | [4] 0.013 | [5] 0.039

MSH6 (UniProt P52701)
inactive: [1] -0.021 | [2] 0.01 | [3] 0.034 | [4] 0.006 | [5] 0.014

NCOR2 (UniProt C9J0Q5)
inactive: [1] 0.045 | [2] 0.033 | [3] -0.031 | [4] 0.048 | [5] -0.006

PARD3 (UniProt Q8TEW0)
inactive: [1] 0.078 | [2] 0.063 | [3] -0.028 | [4] 0.09 | [5] -0.024

NCAPG2 (UniProt Q86XI2)
inactive: [1] -0.074 | [2] -0.04 | [3] 0.019 | [4] 0.025 | [5] 0.001

NCAPD2 (UniProt Q15021)
inactive: [1] -0.023 | [2] 0.028 | [3] 0.026 | [4] 0.008 | [5] 0.022

NEDD8 (UniProt Q15843)
inactive: [1] 0.051 | [2] -0.014 | [3] -0.047 | [4] 0.002 | [5] 0.085

NF1 (UniProt P21359)
UniProt P21359, sequence (P21359 whole entry, looked up): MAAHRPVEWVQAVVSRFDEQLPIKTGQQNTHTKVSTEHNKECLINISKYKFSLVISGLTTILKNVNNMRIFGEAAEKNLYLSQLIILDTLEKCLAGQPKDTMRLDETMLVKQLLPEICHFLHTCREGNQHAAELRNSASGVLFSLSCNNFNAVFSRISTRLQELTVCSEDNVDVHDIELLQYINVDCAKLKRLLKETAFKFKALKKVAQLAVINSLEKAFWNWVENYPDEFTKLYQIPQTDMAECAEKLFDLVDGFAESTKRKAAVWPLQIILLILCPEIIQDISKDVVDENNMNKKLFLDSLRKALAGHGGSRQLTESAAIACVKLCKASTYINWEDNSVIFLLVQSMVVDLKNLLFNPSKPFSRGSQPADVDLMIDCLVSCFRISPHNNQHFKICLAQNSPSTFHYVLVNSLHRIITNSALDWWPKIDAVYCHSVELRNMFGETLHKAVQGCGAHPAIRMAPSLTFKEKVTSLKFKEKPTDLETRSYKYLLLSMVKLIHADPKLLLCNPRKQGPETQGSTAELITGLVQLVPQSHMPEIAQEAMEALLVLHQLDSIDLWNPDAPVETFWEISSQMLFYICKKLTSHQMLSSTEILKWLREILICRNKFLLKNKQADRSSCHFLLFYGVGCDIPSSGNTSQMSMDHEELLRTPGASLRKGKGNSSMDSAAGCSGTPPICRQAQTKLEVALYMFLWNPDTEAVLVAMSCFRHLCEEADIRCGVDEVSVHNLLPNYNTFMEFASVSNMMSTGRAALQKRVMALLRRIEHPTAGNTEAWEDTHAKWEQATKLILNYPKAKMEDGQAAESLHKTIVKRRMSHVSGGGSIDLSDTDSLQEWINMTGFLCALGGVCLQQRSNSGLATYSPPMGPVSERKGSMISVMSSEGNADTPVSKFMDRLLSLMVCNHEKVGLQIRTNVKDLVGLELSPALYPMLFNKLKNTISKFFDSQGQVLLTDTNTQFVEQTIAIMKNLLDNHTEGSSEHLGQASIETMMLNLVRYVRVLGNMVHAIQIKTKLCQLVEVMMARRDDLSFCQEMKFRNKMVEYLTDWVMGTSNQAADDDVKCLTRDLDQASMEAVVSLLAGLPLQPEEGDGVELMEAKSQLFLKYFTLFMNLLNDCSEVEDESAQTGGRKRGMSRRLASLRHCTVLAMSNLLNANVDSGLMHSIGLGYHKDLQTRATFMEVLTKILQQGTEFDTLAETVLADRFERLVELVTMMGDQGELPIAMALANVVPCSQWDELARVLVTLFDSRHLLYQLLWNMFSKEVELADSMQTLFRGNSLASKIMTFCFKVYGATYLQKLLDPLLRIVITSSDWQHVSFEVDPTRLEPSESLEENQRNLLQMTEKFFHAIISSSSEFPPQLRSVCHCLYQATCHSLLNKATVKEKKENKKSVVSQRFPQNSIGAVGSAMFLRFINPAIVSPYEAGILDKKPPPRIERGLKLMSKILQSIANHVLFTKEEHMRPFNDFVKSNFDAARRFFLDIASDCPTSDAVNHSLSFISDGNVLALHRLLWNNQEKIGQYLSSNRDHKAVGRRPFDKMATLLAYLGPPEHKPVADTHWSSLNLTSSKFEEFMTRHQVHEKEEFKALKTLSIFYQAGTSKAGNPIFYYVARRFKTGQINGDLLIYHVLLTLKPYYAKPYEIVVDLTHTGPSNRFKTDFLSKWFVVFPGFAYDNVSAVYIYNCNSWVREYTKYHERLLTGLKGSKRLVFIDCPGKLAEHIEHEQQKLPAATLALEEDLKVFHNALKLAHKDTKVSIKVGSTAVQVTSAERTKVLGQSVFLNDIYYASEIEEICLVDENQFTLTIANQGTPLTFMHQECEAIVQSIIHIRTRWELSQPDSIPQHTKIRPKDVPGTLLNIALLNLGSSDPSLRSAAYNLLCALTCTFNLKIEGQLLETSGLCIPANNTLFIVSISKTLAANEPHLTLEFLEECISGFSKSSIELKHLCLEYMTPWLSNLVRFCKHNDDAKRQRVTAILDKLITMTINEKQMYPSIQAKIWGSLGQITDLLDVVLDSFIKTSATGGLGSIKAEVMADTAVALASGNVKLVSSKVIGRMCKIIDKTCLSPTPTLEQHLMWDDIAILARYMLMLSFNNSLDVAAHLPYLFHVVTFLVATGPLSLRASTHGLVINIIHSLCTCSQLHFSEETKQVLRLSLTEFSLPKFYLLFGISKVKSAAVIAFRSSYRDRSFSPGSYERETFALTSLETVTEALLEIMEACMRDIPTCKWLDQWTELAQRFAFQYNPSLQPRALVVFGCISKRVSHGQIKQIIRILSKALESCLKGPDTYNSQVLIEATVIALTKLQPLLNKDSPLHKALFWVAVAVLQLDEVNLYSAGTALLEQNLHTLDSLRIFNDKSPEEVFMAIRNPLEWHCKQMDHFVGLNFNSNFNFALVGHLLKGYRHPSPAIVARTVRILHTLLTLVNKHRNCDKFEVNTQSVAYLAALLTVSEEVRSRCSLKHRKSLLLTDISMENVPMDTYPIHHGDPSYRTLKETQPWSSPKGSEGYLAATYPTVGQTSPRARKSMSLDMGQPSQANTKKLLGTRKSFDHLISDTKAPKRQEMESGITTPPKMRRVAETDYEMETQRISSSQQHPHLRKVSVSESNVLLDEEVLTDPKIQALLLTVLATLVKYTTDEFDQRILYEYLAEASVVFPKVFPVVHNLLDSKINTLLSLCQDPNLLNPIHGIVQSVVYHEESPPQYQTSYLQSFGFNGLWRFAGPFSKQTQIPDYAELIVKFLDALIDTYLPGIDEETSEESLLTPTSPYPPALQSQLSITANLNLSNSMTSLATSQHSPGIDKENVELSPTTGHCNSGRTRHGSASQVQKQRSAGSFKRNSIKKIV
inactive: [1] -0.03 | [2] -0.01 | [3] 0.03 | [4] -0.009 | [5] 0.016

NTMT1 (UniProt Q9BV86)
UniProt Q9BV86, sequence (Q9BV86 whole entry, looked up): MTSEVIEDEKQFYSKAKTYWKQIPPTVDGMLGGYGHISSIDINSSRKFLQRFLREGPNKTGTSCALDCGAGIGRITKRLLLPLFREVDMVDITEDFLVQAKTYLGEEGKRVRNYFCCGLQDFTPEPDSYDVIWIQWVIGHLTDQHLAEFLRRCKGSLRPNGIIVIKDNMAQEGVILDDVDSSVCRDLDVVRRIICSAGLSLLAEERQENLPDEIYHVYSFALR
inactive: [1] -0.01 | [2] -0.036 | [3] -0.019 | [4] 0.02 | [5] 0.098

MTA2 (UniProt O94776)
inactive: [1] 0 | [2] 0.015 | [3] -0.004 | [4] 0.015 | [5] 0.031

OGT (UniProt O15294)
inactive: [1] 0.029 | [2] 0.012 | [3] 0.016 | [4] 0.067 | [5] 0.039
